Assay outcomes (PubChem BioAssay)
Nrf2 ARE act = qHTS of Nrf2 Activators. AID 624171, 2012. 410,000 compounds, 0.31% hits. AREc32 ARE-luciferase reporter (MCF7-derived line), luminescence, 24 h. Potency, µM (highest dose often 46.1 µM), without a hit: top-dose activation, usual class: activators; note: potency is the fitted concentration of half-maximal effect; % of control where 0% means no effect; nearly all actives have a fitted effect of over 65% in size
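Each well held 1000 AREc32 cells, which were incubated with compound for 24 hr at 37 deg C after overnight attachment, and ARE reporter activity was quantified by firefly luciferase luminescence.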
A549 viability = Nrf2 qHTS screen for inhibitors: counterscreen for cytotoxicity. 390,000 compounds, 0.16% hits. A549 ARE-Fluc cells, CellTiter-Fluor viability, 18-24 h. AID 504648, 2011. Potency, µM (top dose mostly 46 µM), for the others: at the top dose activity change, negative = cytotoxicity, usual class: inhibitors; note: potency is the fitted concentration of half-maximal effect; % is set by controls: 0 for no effect and ±100 for the full control effect
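A549 ARE_Fluc cells in 5% FBS OPTI-MEM were exposed to compounds in concentration-response for 18-24 h at 37 deg C. Viability was read by CellTiter-Fluor fluorescence (Ex 405/Em 525) after 30 min, before the luciferase read.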
PTAP TSG101 blk = qHTS Assay for Iinhibitors of HIV-1 Budding by Blocking the Interaction of PTAP/TSG101; AID 493005, 2010; Fluorescence polarization, FITC-PTAP peptide / Tsg101 binding; 340,000 tested, under 10 active; Potency, µM (series often up to 115 µM), without a hit: at the top dose activity change, negative = inhibition, actives largely listed as inhibitors; active = well fitted inhibition curve with a large enough effect in the main read-out, with a control signal flat, not every such curve was filed as active; inconclusive = small, poorly fitted or top-dose-only effect, or effect the other way, or a change in a side signal; inactive = no such curve, though single readings can be large or run the other way; note: potency is the fitted concentration of half-maximal effect; % of control where 0% means no effect
Target sequence (Q99816 whole entry, looked up): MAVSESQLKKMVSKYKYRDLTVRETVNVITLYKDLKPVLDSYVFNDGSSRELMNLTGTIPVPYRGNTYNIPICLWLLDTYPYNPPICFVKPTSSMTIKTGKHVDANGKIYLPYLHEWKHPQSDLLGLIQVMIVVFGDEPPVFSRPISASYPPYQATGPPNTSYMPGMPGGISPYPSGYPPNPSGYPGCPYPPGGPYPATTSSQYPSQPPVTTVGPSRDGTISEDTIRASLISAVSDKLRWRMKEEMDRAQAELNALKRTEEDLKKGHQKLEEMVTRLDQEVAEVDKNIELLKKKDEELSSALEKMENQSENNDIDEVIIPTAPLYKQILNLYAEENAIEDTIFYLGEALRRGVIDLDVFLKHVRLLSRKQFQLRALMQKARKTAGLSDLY
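Fluorescence anisotropy tracks displacement of a FITC-tagged PTAP peptide (50 nM) from the Tsg101 binding domain (10 uM), following a 20 min room-temperature incubation at pH 7.5.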
GRP78 ERSR act = qHTS for Inducers of the Endoplasmic Reticulum Stress Response (ERSR) in Human Glioma: qHTS. U87-MG GRP78 promoter luciferase reporter, 16 h. Potency, µM, for the others: at the top dose activation, usual class: activators. 420,000 compounds, 0.02% hits; note: potency is the fitted concentration of half-maximal effect; series mostly up to about 76 µM; % of control where 0% means no effect; nearly all actives have a fitted effect of over 35% in size
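Stably transfected U87-MG glioma cells carrying a GRP78-based luciferase sensor; 16 h compound incubation. Luminescence end-point read 10 min after Bright-Glo addition at room temperature.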
miR-21 reporter = qHTS Assay for Modulators of miRNAs and/orActivators of miR-21. HeLa miR-21 FLuc reporter, luciferase, 48 h. Potency, µM (highest dose often 38.3 µM), for the others: top-dose activity change, positive = activation, actives largely listed as activators. AID 2288, 2010. 340,000 tested, under 10 active;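 note: % of control where 0% means no effect; miR-21 action dims this reporter so a rising signal means less miR-21 action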
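HeLa miR-21-FLuc reporter line, endogenous miR-21; 2000 cells/well in DMEM/10% FBS; compound titration up to ~40uM final, 48 h, 37 degree Celsius; luciferase detection reagent, 15 min lysis, CCD luminescence.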
Nrf2 block = Nrf2 qHTS screen for inhibitors | A549 ARE-Fluc reporter, luciferase luminescence, 18-24 h | AID 504444, 2011 | 360,000 compounds, 2.1% hits | Potency, µM (titrated, usually from 46 µM), for inactives: at the top dose activity change, negative = inhibition, usual class: inhibitors; note: potency is the fitted concentration of half-maximal effect; % is set by controls: 0 for no effect and ±100 for the full control effect; nearly all actives have a fitted effect of over 60% in size
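In this cell-based qHTS, ARE-driven firefly luciferase in A549 cells reports Nrf2 activity; the luminescent signal after BugLite lysis is the measured value, with a prior CellTiter-Fluor read for cell health.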
The depositor's hits bear a star; ? = inconclusive; . = no result given; [ ] = dose if it differs, or a comment. Rows were chosen to be rich in hits. Some 2.1% of all compounds tested hit in one or more screens of this group. Unless noted, calls come from the whole dose curve; as a rule, active = well fitted curve in the direction sought with a large enough effect; inconclusive = small, poorly fitted or top-dose-only effect, or another doubt; inactive = no such curve, though single readings can be large; an effect the other way counts as inactive or inconclusive.

SMILES	Nrf2 ARE act	A549 viability	PTAP TSG101 blk	GRP78 ERSR act	miR-21 reporter	Nrf2 block
Cc1cc(Nc2cccc(Cl)c2)nc2ccc(NC(=O)c3cncc(Br)c3)cc12	-2%	?	.	-6%	?	18µM*
CCCOc1ccc2c(=O)c(-c3cc(C(=O)OC)oc3C)c(C)oc2c1	0%	-6%	-1%	-4%	4%	16µM*
Cn1c(N)c(N=Cc2ccccc2)c(=O)n(C)c1=O	2%	-2%	-6%	-2%	.	-1%
COc1cccc(NC(=O)c2ccc(CNS(=O)(=O)c3ccc4c(c3)C(C)(C)C(=O)N4C)cc2)c1	0%	-2%	.	-6%	?	16µM*
Cc1cc([N+](=O)[O-])ccc1NCc1cccc2ccccc12	3%	?	-2%	-1%	.	15µM*
CCOc1cc(/C=C2\CN(CC)C/C(=C\c3ccc(O)c(OCC)c3)C2=O)ccc1O	?	?	-1%	-19%	?	?
CCCCc1ccc(NC(=O)COC(=O)c2ccccc2OCC(=O)Nc2ccc(Br)cc2)cc1	.	.	.	-3%	.	.
FC(F)(F)c1cccc(N2CCN(C(=S)NC3CCCCC3)CC2)c1	0%[9.22 µM]	-16%	-1%	-2%	6%	16µM*
COc1ccc(OC)c(C(C)NC(=S)NC2CCCCC2)c1 (configuration not stated)	0%	0%	-4%	-4%	9%	18µM*
CCN(C[C@H]1N[C@@](Cc2ccccc2)(C(=O)OC)[C@H]2C(=O)N(Cc3ccccc3)C(=O)[C@@H]12)C(=O)C1CCCCC1	0%	?	-2%	1%	.	15µM*
O=C(Nc1ccc(S(=O)(=O)N2CCCCC2)cc1)c1ccc(Cl)nc1	0%	-12%	1%	-3%	.	18µM*
Cc1cccc(NC(=O)Cn2c(=O)c3cccn3c3ccccc32)c1C	-1%	-17%	.	-5%	24%	23µM*
Nc1ccc(/C=C/c2ccnc3ccccc23)cc1[N+](=O)[O-]	.	.	.	-1%	.	.
CCOc1ccccc1N1CCN(c2ncnc3scc(-c4ccc(OC)cc4)c23)CC1	-1%	-4%	0%	-5%	0%	?
CN(Cc1ccccc1)C(=O)c1ccc(NC(=O)Cc2ccc(NC(=O)C3CCCN(C(=O)C4CCC4)C3)cc2)cc1 (configuration not stated)	4%	-2%	-6%	-1%	.	?
C=CCC[C@H](Cc1ccc(F)cc1)C(=O)OC[C@@H](NC(=O)[C@@H](CC=C)CC(=O)N[C@@H](CO)Cc1ccccc1)C(C)(C)C	-4%	?	-3%	-3%	.	?
Cc1cc([N+](=O)[O-])ccc1NCc1ccccc1[N+](=O)[O-]	2%	1%	-3%	-5%	-2%	-14%
COc1cc2c(C(=O)N3CCOCC3)c(CSc3ccccc3)n(C)c2cc1Br	2%	?	-9%	-4%	15%	26µM*
O=C(Nc1ccc(Cl)cc1)N1CCN(c2ccc3nnc(-c4ccccc4)n3n2)CC1	3%	-22%	.	-4%	-8%	26µM*
CC(=O)O[C@H]1C[C@@H]2CC[C@@H]3[C@H](CC[C@]4(C)[C@H](OC(C)=O)[C@@H](N5CC[N+](C)(C)CC5)C[C@@H]34)[C@@]2(C)C[C@@H]1N1CC[N+](C)(C)CC1	.	.	.	-4%	.	.
CC(C)C(=O)Nc1cccc(NC(=O)c2cccc([N+](=O)[O-])c2)c1	0%	0%	-5%	-3%	1%	-4%
CC(C)(C)OC(=O)N(CCc1ccccc1)Cc1ccccc1OCc1cccc(NC(=O)C2CCCC2)c1	5%	0%	2%	-3%	.	-5%
O=C(COC(=O)c1cc([N+](=O)[O-])ccc1N1CCOCC1)c1ccc(Br)cc1	4%	?	-3%	-3%	.	26µM*
CC(=O)Nc1cccc(C(=O)/C=C/c2ccc(C)cc2)c1	1%	-1%	0%	-11%	?	-21%
